# Source: paper PMC5540273 (PLoS ONE, 2017)
# How the values were obtained:
# Details in all cases: concentration: 1 μM,replicates: in singlicate; n = 1
# [1] = tested on: PLK2
# [2] = tested on: PLK3
# [3] = tested on: PLK4
# [4] = tested on: PRKCD
# [5] = tested on: PRKCE
# [6] = tested on: PRKCH
# [7] = tested on: PRKCI
# [8] = tested on: PRKCQ
# [9] = tested on: PRKD1
# [10] = tested on: PRKD2
# [11] = tested on: PRKD3
# [12] = tested on: PRKG1
# [13] = tested on: PRKG2
# [14] = tested on: T1, PRKR
# T1 construct: gene EIF2AK2
# [15] = tested on: PRKX
# [16] = tested on: PRP4
# [17] = tested on: T2, PYK2
# T2 construct: gene PTK2B
# [18] = tested on: QSK
# [19] = tested on: RAF1
# [20] = tested on: RET
# 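Also: KINOMEscan kinase panel screen.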
SMILES,%Inh [1] [%],%Inh [2] [%],%Inh [3] [%],%Inh [4] [%],%Inh [5] [%],%Inh [6] [%],%Inh [7] [%],%Inh [8] [%],%Inh [9] [%],%Inh [10] [%],%Inh [11] [%],%Inh [12] [%],%Inh [13] [%],%Inh [14] [%],%Inh [15] [%],%Inh [16] [%],%Inh [17] [%],%Inh [18] [%],%Inh [19] [%],%Inh [20] [%]
Cn1ccc2ncnc(Oc3ccc(NC(=O)Nc4cccc(C(F)(F)F)c4)c(Cl)c3)c21,2,22,9,0,0,0,8,7,0,15,9,0,7,0,0,5,6,0,80,100
NC(=O)Nc1sc(-c2ccc(F)cc2)cc1C(N)=O [GW789449],20,1,26,20,17,0,25,35,0,0,0,6,8,35,0,75,26,0,43,55
Cn1ccc2ncnc(Oc3ccc(NC(=O)Nc4cc(C(C)(C)C)on4)c(Cl)c3)c21,4,7,19,21,0,0,6,27,0,7,0,0,33,0,17,23,16,0,78,100
c1ccc(Oc2ccc(Nc3ccnc4ccc(-c5ccccn5)cc34)cc2)cc1 [GW407034],0,0,15,0,3,0,0,27,0,5,33,0,0,0,12,4,0,14,19,6
CNC(=O)c1ccccc1Nc1nc(Nc2cccc(CS(C)(=O)=O)c2)ncc1C.O=CO [GSK1520489],68,17,100,13,77,0,17,42,0,6,13,0,8,28,0,82,99.5,22,2,100
FC(F)(F)c1cc(Br)cc(Nc2nccc(-c3cnn4ncccc34)n2)c1 [GW810578],24,13,26,16,4,7,0,1,4,0,0,25,0,0,0,0,80,12,0,0
CCn1c(-c2nonc2N)nc2cncc(CNC3CCNCC3)c21.Cl [SB-747651],0,0,0,77,66,89,10,43,0,0,50,74,86,0,55,20,0,1,97.5,5
OCCn1cc(-c2cnc3nnn(Cc4ccc5ncccc5c4)c3n2)cn1,0,50,4,0,49,0,0,0,5,0,0,0,0,0,0,0,0,0,0,0
CCCC(=O)Nc1n[nH]c2ncccc12 [SB-601436],7,7,0,0,19,0,0,0,0,0,0,5,0,0,0,8,7,0,0,0
CC(=O)Nc1nc2cnc(Nc3cc(NC(=O)c4cccc(CC(C)(C)C#N)c4)ccc3C)nc2s1,0,3,18,13,0,14,5,11,0,0,0,0,17,0,35,6,9,0,99.5,99.7
Cn1ccc2ncnc(Oc3ccc(NC(=O)Nc4cnn(C(C)(C)C)c4)c(Cl)c3)c21,1,11,31,27,0,0,10,21,0,13,4,9,0,17,3,0,0,0,44,100
Cc1ccc(Nc2ccnc(Nc3ccc4c(c3)CS(=O)(=O)C4)n2)cc1O.Cl [GW579362],0,4,99.7,0,19,0,32,46,29,55,87,0,0,47,0,84,83,9,42,100
Nc1nccc(-c2ccc3c(N)n[nH]c3c2)n1 [GSK1034945],0,0,0,0,0,11,3,21,0,0,4,0,68,0,68,27,8,0,17,9
Cn1ccc2ncnc(Oc3ccc(NC(=O)Nc4ccnc(C(F)(F)F)c4)c(Cl)c3)c21,0,0,11,0,0,0,0,7,0,4,0,0,9,0,1,14,9,0,16,100
Cc1ccc(CC(=O)N2CCc3cc(-c4cn(C)c5ncnc(N)c45)ccc32)cc1 [GSK2634758],2,0,0,15,15,35,27,33,0,14,0,4,12,7,12,20,0,0,7,7
COc1cc(Nc2nccc(N3CCC(NC(=O)c4cccc(C#N)c4)C3)n2)cc(OC)c1OC (stereo not drawn) [GSK1379751],0,0,36,0,7,0,0,0,0,0,0,0,0,0,0,54,0,0,26,14
COC(=O)c1cccc(NC(=O)NC2CCN(c3ccnc(Nc4cc(OC)c(OC)c(OC)c4)n3)C2)c1 (stereo not drawn) [GSK1379767],0,0,38,0,18,7,19,0,0,5,0,0,7,19,5,44,0,0,7,11
Cc1ccc(C(=O)Nc2ccc(Oc3ccc4nc(NC(=O)C5CC5)cn4c3)c(F)c2)c(=O)n1-c1ccccc1,0,0,35,0,0,0,28,24,0,0,0,5,0,4,0,38,19,0,82,100
Cc1nnc(-c2ccc3occ(-c4ccc(S(C)=O)cc4)c3n2)o1 (stereo not drawn),0,0,0,0,0,4,0,0,22,0,0,0,0,56,0,16,2,0,14,0
C[C@@H]1CCN(C(=O)N2CCCC2)C[C@@H]1N(C)c1ncnc2[nH]ccc12,20,21,44,17,17,13,30,0,0,54,26,29,13,0,0,0,0,0,10,41
COc1cccc(C2=C(Nc3cccc(Cl)c3)C(=O)NC2=O)c1 [SB-341556],0,0,8,26,19,0,0,17,0,0,6,0,11,11,21,25,16,3,11,37

SMILES,%Inh [1] [%],%Inh [2] [%],%Inh [3] [%],%Inh [4] [%],%Inh [5] [%],%Inh [6] [%],%Inh [7] [%],%Inh [8] [%],%Inh [9] [%],%Inh [10] [%],%Inh [11] [%],%Inh [12] [%],%Inh [13] [%],%Inh [14] [%],%Inh [15] [%],%Inh [16] [%],%Inh [17] [%],%Inh [18] [%],%Inh [19] [%],%Inh [20] [%]
O=C(Nc1ccc(Oc2ccc3nc(NC(=O)C4CC4)cn3n2)c(F)c1)c1cccn(-c2ccccc2)c1=O,0,0,0,0,0,0,28,0,0,9,0,30,1,0,0,0,19,0,87,99.9
COc1cc2nccc(Nc3ccc(Oc4ccccc4)cc3)c2cc1OC.Cl [GI261656],0,0,15,0,0,1,0,0,0,0,6,0,0,0,0,48,0,3,11,23
Cc1cccc2c(-c3ccncc3)c(-c3ccc(F)cc3)nn12.Cl [GW461487],0,0,0,3,10,0,23,0,2,36,0,9,8,0,3,7,22,15,11,18
Cc1n[nH]c2cc(Nc3ccnc(Nc4cccc(CN5CCOCC5)c4)n3)ccc12 [GW682569],15,53,72,0,51,0,26,0,0,0,18,0,3,23,0,65,0,0,0,56
O=C1NCCc2[nH]c(-c3ccncc3)cc21,37,40,30,27,59,58,18,46,72,0,43,83,99.1,9,28,43,0,0,17,0
CSc1nccc(-c2c(-c3ccc(F)cc3)ncn2CCCN2CCOCC2)n1.Cl [SB-217146],28,44,5,8,38,0,14,0,0,1,0,0,0,0,0,0,5,5,0,2
CN(c1cccc(CNc2nc(Nc3ccc4c(c3)CC(=O)N4)ncc2C(F)(F)F)c1)S(C)(=O)=O,70,69,89,27,16,0,22,38,27,39,28,0,0,0,0,0,71,0,0,85
COc1cc2c(Nc3ccc(NC(=O)c4ccccc4)cc3)ncnc2cc1OCCCN1CCOCC1 [GSK301329],0,0,36,6,0,0,0,9,0,4,0,0,21,0,22,0,0,18,1,79
CC(C)c1nc(-c2cccc(NS(=O)(=O)c3ccccc3)c2)c(-c2ccnc(Nc3ccc4c(c3)CN(C)CC4)n2)s1 [GSK1649598],0,0,99.8,0,0,0,45,11,93.9,99.9,100,0,0,29,5,8,48,49,87,95.4
Cc1ccc2c(-c3ccnc(Nc4ccc(C(F)(F)F)cc4)n3)cnn2n1 [GW819776],15,33,9,5,0,0,22,0,0,0,0,8,0,0,0,0,16,14,15,0
CC(C)S(=O)(=O)N1CCN(Cc2ccc3c(c2)nc(NC(=O)c2ccsc2)n3C[C@H](O)c2ccccc2)CC1 [GW635815],0,0,5,11,15,13,18,12,0,0,0,23,18,0,16,10,38,3,6,44
O=C(Nc1cccc(Oc2ccc3nccn3n2)c1)Nc1cccc(C(F)(F)F)c1,0,0,0,10,0,0,11,9,2,24,20,6,0,0,0,11,3,14,90,86
CS(=O)(=O)c1cccc(CNc2nc(Nc3ccc4c(c3)[C@@H]3C[C@@H]4CNC3=O)ncc2C(F)(F)F)c1,0,0,98.7,0,5,0,8,14,22,28,22,0,0,0,0,10,66,0,0,100
CC(=O)Nc1ccc(-c2cc3ncnc(SCC(=O)O)c3s2)cc1,15,7,47,22,10,1,0,18,22,0,7,1,10,23,24,22,0,1,14,15
CC(=O)c1c(-c2ccncc2)[nH]c(-c2ccncc2)c1C [GW493036],0,0,0,0,25,13,0,0,2,15,100,75,73,0,0,22,0,0,41,26
C[C@@H]1CNc2c(sc3ccc4nc(-c5ccc(O)cc5)ccc4c23)C(=O)N1,6,15,90.1,43,46,35,5,59,70,34,43,12,61,0,0,12,19,0,0,13
COc1ccc(Nc2nccc(N3CCC(NC(=O)c4cccc(C#N)c4)C3)n2)cc1 (stereo not drawn) [GSK1379730],0,0,0,8,0,36,54,0,0,0,0,12,15,0,0,9,18,2,0,28
O=c1[nH]cc(-c2ccc(O)cc2)c2sc(-c3ccncc3)cc12 [GSK1033723],0,0,0,0,21,0,33,19,0,0,1,16,14,0,10,22,–,1,7,29
O=C(NOCC1CC1)c1cc(Br)c(F)c(F)c1Nc1ccc(I)cc1Cl,0,4,0,0,6,0,0,13,0,11,0,0,0,0,0,32,0,0,0,6
CS(=O)c1ccc(-c2coc3ccc(-c4n[nH]c(=O)o4)cc23)cc1 (stereo not drawn),4,6,34,24,7,0,8,2,0,4,0,4,0,20,0,14,4,0,20,12
